About 450 (0.46%) of roughly 97,000 compounds were called active. This excerpt belongs to a sample that is enriched for actives. Unmarked numbers belong to inactive results. Cut-off read from the data, not from the text of the source: active = activation above about 16%; inactive = the rest.

The test deals with Sphingosine 1-phosphate receptor 2 (Homo sapiens) (UniProt O95136). The experiment in a line: S1P2 receptor agonists, primary screen, cell-based (AID 729).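 Note: 0% = vehicle low control and 100% = maximal reference agonist.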 The settings on record: S1P2-expressing cell line, agonist reporter read-out; at 4.5 µM; active compounds read high.
Sequence of Sphingosine 1-phosphate receptor 2 (Homo sapiens) (O95136 whole entry, looked up): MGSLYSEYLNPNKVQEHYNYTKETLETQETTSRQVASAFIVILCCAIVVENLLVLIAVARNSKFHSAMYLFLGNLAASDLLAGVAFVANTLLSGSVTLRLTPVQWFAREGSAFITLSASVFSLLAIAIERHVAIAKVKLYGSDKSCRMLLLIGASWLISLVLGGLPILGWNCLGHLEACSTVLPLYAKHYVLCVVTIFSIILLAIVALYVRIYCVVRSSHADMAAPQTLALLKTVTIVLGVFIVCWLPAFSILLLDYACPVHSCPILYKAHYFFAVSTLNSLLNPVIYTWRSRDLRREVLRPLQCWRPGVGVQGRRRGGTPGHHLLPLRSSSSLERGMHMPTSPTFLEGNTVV
Consider `CCOC(=O)c1c(N)n(CCN2CCOCC2)c2nc3ccccc3nc12`, for which the activation is -0.82%.

For the compound `OC(Cn1c2ccccc2c2ccccc21)C[n+]1ccccc1` (stereo not given), the activation was -10.8%.

In the case of `COc1cc(Cn2c(N)c(C(=O)NCc3ccco3)c3nc4ccccc4nc32)cc(OC)c1OC`, the activation is 28.7% (active).

Turning to `CCOC(=O)c1c(N)n(Cc2ccccc2)c2nc3ccccc3nc12`, the activation is 1.34%.

Consider `O=c1c2ccccc2nc(-c2ccc(Cl)cc2Cl)n1-c1ccncc1`, for which the activation is -3.53%.

Values taken from PubChem BioAssay AID729 (The Scripps Research Institute Molecular Screening Center, 2007).
